An excerpt weighted towards active compounds, which were near 21% of everything screened.
CYP2C19 act: human CYP2C19 activators, primary screen, biochemical, luminescence; 96,000 tested, under 10 active; Cytochrome P450 2C19 (Homo sapiens), P33261; recombinant CYP2C19, luciferin-H EGE luminescence; stronger effect = higher value; 0 = fully inhibited enzyme, 1 = untreated enzyme; AID 1025, 2008; activation factor at 5 µM;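 active = activation factor of at least 2 at 5 µM in the primary screen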;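 also: 0 = wells with 2.5 mM tranylcypromine and 1 = vehicle-only wells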
CYP2C9 act: human CYP2C9 activators, primary screen, biochemical, luminescence. Cytochrome P450 2C9 (Homo sapiens), P11712. recombinant CYP2C9, luciferin-H conversion; stronger effect = higher value; factor 1 = untreated enzyme, 0 = blocked. activation factor at 5 µM. 96,000 compounds, 1.4% hits;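 active = activation factor of 2 or more for CYP2C9 at a 5 µM dose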;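 also: 0 = sulfaphenazole-blocked wells and 1 = vehicle-only wells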
Target sequence (P11712 whole entry, looked up): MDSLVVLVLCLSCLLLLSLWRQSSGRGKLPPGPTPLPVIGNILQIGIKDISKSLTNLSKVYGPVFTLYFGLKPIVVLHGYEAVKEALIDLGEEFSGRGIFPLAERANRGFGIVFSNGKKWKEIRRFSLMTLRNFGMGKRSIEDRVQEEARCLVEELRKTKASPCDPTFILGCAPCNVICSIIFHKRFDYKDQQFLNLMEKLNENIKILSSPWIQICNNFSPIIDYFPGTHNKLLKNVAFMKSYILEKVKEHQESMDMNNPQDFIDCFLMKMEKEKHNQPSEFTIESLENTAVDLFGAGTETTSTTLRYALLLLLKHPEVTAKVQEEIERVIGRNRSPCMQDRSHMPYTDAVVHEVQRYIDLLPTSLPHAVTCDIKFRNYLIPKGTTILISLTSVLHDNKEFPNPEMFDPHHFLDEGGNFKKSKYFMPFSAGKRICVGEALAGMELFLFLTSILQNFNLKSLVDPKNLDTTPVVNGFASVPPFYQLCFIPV
CYP2C9 inhib: blockers of cytochrome P450 2C9 activity – biochemical, luminescence, ADME assay, primary screen; P11712; CYP2C9 Supersomes, luciferin-H conversion; inhibition, % at 5 µM; 96,000 compounds, 20% hits;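 active = blocking of liver enzyme CYP2C9 beyond about 50% at 5 µM, limit read from the data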
MRP-1 activ: H69AR viability gain despite doxorubicin, primary screen, MRP-1 activator project, H69AR cells, CellTiter-Glo; viability rescue; viability increase, % at 10 µM; 140,000 compounds, 0.61% hits;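 active = viability gain under doxorubicin at or above a set limit, the compound median plus 3 SD, cut at about 4.7% in these data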;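 also: MRP-1 overexpressing cells given doxorubicin 25 µM after compound pretreatment; 18-22 h compound pretreatment then 72 h with doxorubicin before readout; 0% = doxorubicin-only wells and 100% = vehicle-treated cells without doxorubicin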
MRP reversal: reversal of MRP1-mediated doxorubicin resistance, primary screen, H69AR cells, doxorubicin co-treatment. 85,000 compounds, 0.04% hits. H69AR cells + 2 uM doxorubicin, CellTiter-Glo, 72 h. AID 602, 2007. differential viability (reversal), % at 10 µM;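 active = viability drop by adding the cancer drug above about 55%, with treated viability meeting a 40% cutoff, limit read from the data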;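 also: viability without doxorubicin minus viability with 2 µM doxorubicin for each compound; larger differential means the compound sensitizes cells more to doxorubicin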
CYP2C19 inhib: blockers of cytochrome P450 2C19 activity – biochemical, luminescence, ADME assay, primary screen; CYP2C19 Supersomes, luciferin-H EGE luminescence, 30 min; AID 778, 2007; 96,000 compounds, 21% hits; inhibition, % at 5 µM; P33261;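 active = CYP2C19 inhibition above a set limit at 5 µM in the primary screen, cut at about 50% in these data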;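 also: plate controls were negative control wells for no effect and 2.5 mM tranylcypromine positive control for full effect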
* marks the source's active call; other numbers are inactive results; . = no result shown.

SMILES | CYP2C19 act | CYP2C9 act | CYP2C9 inhib | MRP-1 activ | MRP reversal | CYP2C19 inhib
CCCCNC(=O)C(Sc1ccccc1)c1ccccc1 (stereo unspecified) | . | . | . | -2 | . | .
CCNc1ccc(C(=O)OCC)cc1NC(=O)c1cc(S(=O)(=O)N2CCOCC2)ccc1C | 0.1 | 0.5 | 54* | -3 | 11 | 88*
O=C(NCCc1ccncc1)C(F)(F)F | 1 | 1.1 | -6 | -1 | 2 | -1
Cc1ccccc1CNC(=O)c1ccccc1C | 0.5 | 0.9 | 9 | -1 | -8 | 54*
O=C(Nc1ccc(N2CCN(Cc3ccccc3)CC2)cc1)c1ncn[nH]1 | 1 | 1.1 | -7 | -4 | -3 | -1
Cc1ccc(C)c(NS(=O)(=O)c2cc(C(=O)Nc3ccccc3-c3ccccc3)ccc2C)c1 | 0.5 | 0.2 | 80* | -4 | . | 54*
O=[N+]([O-])c1ccc(NC(=S)N/C(=N/CS(=O)(=O)c2ccccc2)c2ccccc2)cc1 | 0.7 | 0.4 | 58* | -5 | 1 | 29
Cc1c(NC(=O)c2ccccc2NS(=O)(=O)c2ccc(F)cc2)c(=O)n(-c2ccccc2)n1C | 0.8 | 0.5 | 52* | 0 | -1 | 25
COc1ccc2c(c1)-c1nc(/N=C/c3c(O)ccc4ccccc34)sc1CC2 | . | . | . | -3 | . | .
OC(Cc1cccnc1)(Cc1cccnc1)c1cc2ccccc2[nH]1 | . | . | . | -3 | . | .
O=C1NC2(CCCCC2)C(=O)N1Cc1ccc([N+](=O)[O-])cc1 | . | . | . | -2 | . | .
COc1ccc(-c2nnn(CC(=O)N3CCN(c4ccccc4OC)CC3)n2)cc1 | . | . | . | 0 | -11 | .
O=C(CCc1nc2ccccc2s1)c1ccccc1 | . | . | . | -2 | . | .
Cc1nc(CS(=O)c2ccccc2)cc(N2CCOCC2)n1 (stereo unspecified) | 1 | 0.9 | 9 | -2 | . | 4
C=CCc1cccc2cc(NC(C)=O)c(=O)oc12 | 0.6 | 2.8* | -181 | -1 | 6 | 37
COc1ccc(Cl)cc1S(=O)(=O)Oc1ccc(NC(C)=O)cc1 | . | . | . | -2 | -7 | .
CC(Sc1nnnn1-c1ccc(Cl)cc1)C(=O)NCC(=O)Nc1ccc(F)c(F)c1F (stereo unspecified) | . | . | . | -2 | . | .
Nc1cc(-c2ccccc2)nn1S(=O)(=O)c1ccc(F)cc1 | 0 | 0 | 97* | -1 | 6 | 100*
Cc1ccc(S(=O)(=O)NC(=O)Nc2cc(C)ccc2F)cc1 | 0.9 | 0.9 | 10 | -3 | 2 | 6
COc1ccccc1CNC(=O)COC(=O)C1=COCCO1 | 0.4 | 0.9 | 5 | -1 | -14 | 61*
O=C(COc1cccc2ccccc12)NNC(=O)c1cccs1 | 0.7 | 2.9* | -194 | -1 | . | 34
O=C(Nc1nc(-c2ccccc2)cs1)c1ccc(Br)o1 | 0.8 | 0.6 | 37 | 6.9* | . | 24
COC(=O)c1[nH]c2cccc(OC)c2c1NC(=O)C(C)N1CCC(C)CC1 (stereo unspecified) | 0.8 | 2.3* | -125 | -2 | 6 | 18
Cc1ccc(CN(c2ccc(C(=O)NCc3cccnc3)cc2)S(C)(=O)=O)cc1 | 0.1 | 0.1 | 94* | 0 | 9 | 93*
Cc1cnc(C(=O)N2CCN(S(=O)(=O)c3ccc4ccccc4c3)CC2)cn1 | 0.8 | 1.2 | -15 | 0 | -7 | 23
SMILES | CYP2C19 act | CYP2C9 act | CYP2C9 inhib | MRP-1 activ | MRP reversal | CYP2C19 inhib
CCOC(=O)N1CCN(C(=O)CS(=O)(=O)c2cn(Cc3cccc(F)c3)c3ccccc23)CC1 | 1.1 | 0.9 | 9 | 0 | -19 | -8
Cc1occc1-c1nnc(SCC(=O)c2c[nH]c3ccccc23)n1C | 0 | 0.5 | 54* | -1 | 4 | 98*
Cc1ccc2c(c1)c1c(n2CC(O)Cn2nc(C)c(Br)c2C)CCCC1 (stereo unspecified) | 0.4 | 0.3 | 72* | -2 | 1 | 64*
COc1ccc(CCNC(=O)Cc2cccs2)cc1 | . | . | . | 1 | . | .
O=C(N/N=C/c1ccc(Br)cc1)c1ccccc1-n1cccc1 | 0.1 | 0.5 | 54* | -5 | -22 | 85*
O=C(NCCCn1ccnc1)c1cc(C2CC2)on1 | 0.1 | 0.4 | 59* | 0 | -20 | 85*
CC(C)(C)Nc1nc(NC(C)(C)C)nc(-n2ccnc2)n1 | 0.6 | 0.4 | 63* | 0 | -17 | 36
CCc1c(C)nc2ncnn2c1N1CCC(C(=O)N2CCN(c3ccc(F)cc3)CC2)CC1 | 0.4 | 0.9 | 6 | -1 | 20 | 61*
CSc1ccccc1NC(=O)Cn1c(-c2cscn2)nc2ccccc21 | 0 | 0.2 | 78* | -1 | 8 | 98*
CCOC(=O)c1c(C(=O)OCC)c(C)n(N2C(=O)CSC2=S)c1C | 0.6 | 0.5 | 53* | -2 | . | 44
O=C(Nc1ccccc1)N1CCC(C(=O)N2CCN(S(=O)(=O)c3cccc(F)c3)CC2)CC1 | 1.1 | 1.1 | -13 | . | 4 | -9
CSCCOC(=O)C1=C(C)NC(=O)CC1c1ccccc1Cl (stereo unspecified) | 0.9 | 0.8 | 15 | -3 | -3 | 15
Cc1ccc(C2=Nc3ccccc3NC(C)(c3ccc(C)o3)C2)o1 (stereo unspecified) | 0.1 | 0.3 | 69* | -2 | -19 | 95*
O=c1c(Sc2ccccc2)c(C(F)(F)F)[nH]n1-c1ccccc1 | 0.8 | 0 | 97* | 1 | 9 | 15
CCCC1S/C(=N/N=C/c2ccc(OC)cc2)N(Cc2ccc(OC)cc2)C1=O (stereo unspecified) | 1.4 | 1.3 | -31 | 3 | 4 | -39
O=C1C2C(C(=O)N1/N=C/c1cc(Br)cc([N+](=O)[O-])c1O)C1C=CC2C12CC2 (stereo unspecified) | 0.8 | 0.9 | 8 | -1 | . | 24
COc1ccc(OC)c(NC(=O)Nc2ccc(Cl)cc2)c1 | 0.7 | 0.9 | 12 | 0 | -4 | 29
Cc1ccc(Cn2ncc3c(N4CCN(Cc5ccc(Cl)cc5)CC4)ncnc32)cc1 | 0.9 | 0.7 | 34 | 0 | 2 | 9
CC(C)(CO)NC(=O)CCCOc1ccc(Cl)cc1Cl | 0.4 | 0.8 | 22 | 0 | 6 | 55*
CCC1CCCCN1C(=O)Cn1c(=O)n(CCC(=O)NCc2ccco2)c(=O)c2sccc21 (stereo unspecified) | 1 | 0.5 | 45 | -3 | 5 | 5
O=C(OCCN=C1NS(=O)(=O)c2ccccc21)c1ccncc1 | 1.2 | 0.2 | 78* | -3 | 7 | -19
Cc1cc(C)cc(N2C(=O)CSC2c2cccs2)c1 (stereo unspecified) | 0.4 | 1.2 | -17 | 0 | 4 | 58*
CS(=O)(=O)N(CC(=O)N1CCCCC1)c1sc2c(c1C#N)CCCC2 | . | . | . | -1 | 16 | .
C/C=C(\C)CN1CCN(c2cccc(C)c2C)CC1 | 0.7 | 0.8 | 16 | 0 | 6 | 28
